Screens: PubChem BioAssay, National Center for Advancing Translational Sciences (NCATS)
This is a sample that favours compounds with a hit; in the whole collection about 12% have one here.
RORgamma inh = blocks mouse ROR gamma transcriptional activity; P51450; Drosophila S2 Gal4-RORgamma UAS-luciferase reporter, 20 h; Potency, µM (series often up to 53.6 µM), most hits filed as inhibitors; AID 2551; actives 5.4% (n = 310,000); note: nearly all actives have a fitted effect of over 60% in size
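Schneider cells (Drosophila), stable Gal4 DBD–ROR gamma + UAS-luc; 1 hr cmpd preincubation; Cu2+ induction 700 uM final; 20 hr ambient; luminescence.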
PLK1 PBD block = inhibitors of human PLK1 polo-box domain binding; actives 2.8% (n = 360,000); Plk1 PBD binding of FITC phosphopeptide, fluorescence polarization; Potency, µM, hits mostly inhibitors; P53350; note: series mostly up to about 57 µM; nearly all actives have a fitted effect of over 65% in size
Target sequence (P53350 whole entry, looked up, the tested form may be a part): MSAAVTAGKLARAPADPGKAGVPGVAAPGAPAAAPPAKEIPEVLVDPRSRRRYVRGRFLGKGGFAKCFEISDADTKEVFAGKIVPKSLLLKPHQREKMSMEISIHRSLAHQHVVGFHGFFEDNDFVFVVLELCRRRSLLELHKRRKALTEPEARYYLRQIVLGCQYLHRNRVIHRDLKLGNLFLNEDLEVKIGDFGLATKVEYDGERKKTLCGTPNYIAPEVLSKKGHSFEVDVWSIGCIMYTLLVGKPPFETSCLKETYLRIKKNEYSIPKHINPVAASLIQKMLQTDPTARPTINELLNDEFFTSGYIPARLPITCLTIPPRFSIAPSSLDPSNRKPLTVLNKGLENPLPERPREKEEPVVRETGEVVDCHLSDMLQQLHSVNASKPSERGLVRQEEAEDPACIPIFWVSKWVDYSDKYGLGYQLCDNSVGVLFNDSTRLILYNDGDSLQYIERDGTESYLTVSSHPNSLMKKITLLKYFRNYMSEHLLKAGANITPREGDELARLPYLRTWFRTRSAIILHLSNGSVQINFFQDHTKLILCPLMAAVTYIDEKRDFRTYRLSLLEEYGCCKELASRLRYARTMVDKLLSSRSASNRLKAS
ALDH1A1 inh = ALDH1A1 (human) enzyme inhibition. P00352. Purified ALDH1A1, NADH fluorescence, propionaldehyde substrate. Potency, µM (series often up to 75.3 µM), most hits filed as inhibitors. actives 7.3% (n = 220,000). AID 1030; active = well fitted inhibition curve with a large enough effect, not every such curve was filed as active; inconclusive = small, poorly fitted or top-dose-only effect, or another doubt; inactive = no such curve, though single readings can be large or run the other way
Sfp inh = blocks B. subtilis Sfp PPTase activity; Q9F4F7; Biochemical Sfp PPTase activity, qHTS; actives 3.5% (n = 310,000); Potency, µM, hits mostly inhibitors;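 note: the enzyme is Sfp with the accession as filed and its product quenches rhodamine fluorescence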
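With Hepes-Na pH 7.6 buffer containing 10 mM MgCl2, Sfp (15 nM) modified BHQ-2-YbbR (12.5 uM) using rhodamine-CoA (5 uM). Two reads 30 minutes apart at 525/598 nm yielded each well's rate.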
Gal4-VP16 FLuc = Gal4-VP16 reporter inhibition counter-screen. Potency, µM (series often up to 53.6 µM), hits mostly inhibitors. Drosophila S2 Gal4-VP16 UAS-luciferase, luminescence, 20 h. AID 2546. actives 3.5% (n = 310,000);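 note: Gal4-VP16 expression switched on by copper sulfate through the metallothionein promoter; nearly all actives have a fitted effect of over 50% in size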
Each line names hits and unclear results; the compound was inactive in the other large screens. Unless noted, calls come from the whole dose curve; as a rule, active = well fitted curve in the direction sought with a large enough effect; inconclusive = small, poorly fitted or top-dose-only effect, or another doubt; inactive = no such curve, though single readings can be large; an effect the other way counts as inactive or inconclusive.

CCCCn1c(=O)c(C(=O)c2ccccc2)nc2ccccc21	ALDH1A1 inh 22µM
Cn1c(SCC(=O)NC(c2ccccc2)c2ccccc2)nnc1-c1cccs1	PLK1 PBD block 26.7µM
CC1(C(=O)NCCc2ccccc2)Cc2c(-c3ccc(C(N)=O)cc3)ccnc2O1 (stereo not drawn)	none (no result: RORgamma inh, ALDH1A1 inh, Sfp inh, Gal4-VP16 FLuc)
Cc1cc(C=C2C(=O)c3ccccc3C2=O)c(C)n1-c1ccccc1	RORgamma inh 0.0631µM, PLK1 PBD block inconclusive, ALDH1A1 inh 15.8µM, Gal4-VP16 FLuc 15.8µM
CCc1cc2c(nc1CC)CCN(CC/C(C)=N/O[C@@H](C)c1cn([C@H](CO)Cc3ccccc3)nn1)C2	none (no result: PLK1 PBD block)
Cc1csc(=O)n1CC(=O)OCC(=O)NC(C)c1ccc(F)cc1 (stereo not drawn)	none (no result: RORgamma inh, ALDH1A1 inh, Sfp inh, Gal4-VP16 FLuc)
O=C(O)/C=C/C(=O)NNc1ncnc2ccccc12	RORgamma inh inconclusive, Sfp inh 56µM (no result: ALDH1A1 inh)
CCOc1cc(/C=N/Nc2nc(N3CCCC3)nc(N3CCCC3)n2)ccc1O	RORgamma inh 5.62µM, Gal4-VP16 FLuc 5.01µM
Cc1cc2cc(CNC(=S)NC3CCCCC3)ccc2[nH]1	RORgamma inh 14µM, Gal4-VP16 FLuc inconclusive
O=[N+]([O-])c1cc(/C=N/O)ccc1Sc1ccccc1	RORgamma inh inconclusive, ALDH1A1 inh inconclusive, Sfp inh 71µM, Gal4-VP16 FLuc inconclusive
c1ccc(-c2nc(-c3ccccc3)c(NC3CCCCC3)o2)cc1	none (no result: PLK1 PBD block)
CC(=O)Nc1ccc(S(=O)(=O)Nc2cccc3cccnc23)cc1	RORgamma inh 10µM, Gal4-VP16 FLuc inconclusive (no result: ALDH1A1 inh)
O=C(CSc1cn(CC(=O)N2CCOCC2)c2ccccc12)N1CCOCC1	none (no result: ALDH1A1 inh)
Oc1ccc(O)c(-c2cnns2)c1	RORgamma inh 3.2µM, PLK1 PBD block inconclusive, ALDH1A1 inh inconclusive, Sfp inh inconclusive, Gal4-VP16 FLuc inconclusive
CC(Sc1ccsc1[N+](=O)[O-])C(=O)NCCc1ccc(Cl)cc1 (stereo not drawn)	ALDH1A1 inh 3.2µM
CCCCCN(C(=O)NC(=O)Nc1nncs1)S(C)(=O)=O	RORgamma inh 11.2µM
O=C(O)CCCCCNC(=O)/C(=C\c1ccco1)NC(=O)c1ccco1	none (no result: ALDH1A1 inh)
COCCn1c(=O)c(-c2cccc(C#N)c2)nc2cnc(OCc3ccccc3)nc21	ALDH1A1 inh inconclusive (no result: PLK1 PBD block)
Cc1ccc2cccc(NS(=O)(=O)c3ccccc3)c2n1	none (no result: ALDH1A1 inh)
Oc1ccc2ccccc2c1/C=N/c1nc2c(s1)CCCC2	RORgamma inh inconclusive, PLK1 PBD block 13µM, ALDH1A1 inh inconclusive, Gal4-VP16 FLuc inconclusive
COc1cc([N+](=O)[O-])ccc1NC(=O)CCCOc1cc(C)ccc1C	ALDH1A1 inh 28µM
Cc1ccc(C)c(-c2nc3ccc(N)cc3[nH]2)c1	ALDH1A1 inh inconclusive
CC(C)(C)n1nnnc1C(c1ccncc1)N(Cc1ccccc1)Cc1ccco1 (stereo not drawn)	RORgamma inh inconclusive, ALDH1A1 inh inconclusive, Sfp inh 50µM
O=C1C2C3C=CC(C3)C2C(=O)N1/N=C/c1cn(Cc2ccccc2)c2ccccc12 (stereo not drawn)	RORgamma inh inconclusive
O=c1cnc2ccccc2n1Cc1ccccc1	none (no result: RORgamma inh, ALDH1A1 inh, Sfp inh, Gal4-VP16 FLuc)
Cc1ccc(S(=O)(=O)N[C@@H](CCc2ccccc2)CC(=O)C(C)(C)C)cc1	none (no result: PLK1 PBD block)
Cc1ccc(NCCC(=O)c2ccc(Br)cc2)cc1	ALDH1A1 inh 0.79µM
S=C(NCc1ccco1)Nc1ccccn1	RORgamma inh 1.8µM, ALDH1A1 inh inconclusive, Gal4-VP16 FLuc 13µM
Clc1nccnc1N/N=C/c1ccc(Br)cc1	RORgamma inh 4.47µM, Gal4-VP16 FLuc inconclusive (no result: ALDH1A1 inh)
COc1ccc(C(=O)/C=C/c2ccc(O)cc2)c2c1CC(O)C(C)(C)O2 (stereo not drawn)	none (no result: RORgamma inh, ALDH1A1 inh, Sfp inh, Gal4-VP16 FLuc)
CN1C(=O)CCC2(c3ccccc3)CC=C(O)C=C12 (stereo not drawn)	none (no result: RORgamma inh, ALDH1A1 inh, Sfp inh, Gal4-VP16 FLuc)
CC(C)Oc1ccc(OCCn2c(S(=O)(=O)O)nc3c(N)ncnc32)cc1	none (no result: ALDH1A1 inh)
COC(=O)CC(N)c1ccc(Br)cc1 (stereo not drawn)	none
NC(=S)NC1CC2CC1C1C=CCC21 (stereo not drawn)	RORgamma inh 28µM (no result: ALDH1A1 inh)
